Screening results (PubChem)
Shown are actives, neighbours in structure and some others; about 1.6% of the full set was active somewhere.
KCNQ2 inh: blocks the rat KCNQ2 potassium channel. CHO-K1 KCNQ2, FluxOR thallium flux, 20 min; stronger effect = lower value. 310,000 tested, 1.1% active. B-score at 10 µM. O88943;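 active = fluorescence ratio B-score at most minus 3 library SDs, with starting brightness B-score within 2 library SDs, cut at about -5.5 in these data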
KCNQ2 enhance: enhances the rat KCNQ2 potassium channel. O88943. CHO-K1 KCNQ2, FluxOR thallium flux fluorescence; stronger effect = higher value. B-score at 10 µM. 310,000 tested, 0.54% active. AID 2239;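 active = fluorescence ratio B-score at least 3 SD of library B-scores, with initial fluorescence B-score within 3 of them, cut at about 5.3 in these data; same plate scores as AID 2156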;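 note: B-score of peak minus minimum over baseline fluorescence ratio after K+ and Tl+ stimulus; positive B-score means potentiation of KCNQ2 with more thallium influx and brighter signal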
KCNQ2 inh conf: rat KCNQ2 channel inhibition, confirmatory screen. shares compounds with KCNQ2 inh. KCNQ2-expressing cells, thallium flux; stronger effect = lower value. activity change, negative = inhibition, % at 10 µM. 1,000 tested, 57% active. AID 493025;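 note: 0% = vehicle wells and values are ratio percent relative to vehicle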
KCNQ1 spec: KCNQ2 inhibitor that also affects human KCNQ1 channel. activity change, negative = inhibition, % at 10 µM. KCNQ1-expressing cells, FluxOR thallium flux fluorescence; stronger effect = lower value. 1,000 tested, 15% active. shares compounds with KCNQ2 inh;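 active = activity change at least 3 SD of negative controls below their mean in both duplicate wells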;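 note: CHO cells stably transfected with KCNQ1 and depolarized by potassium stimulus; peak minus minimum fluorescence over baseline after thallium addition; 0% = vehicle negative control and -100% = blank without thallium stimulus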
CHO Tl ctr: counter-screen for KCNQ2 inhibitors: effect in parental CHO cells. activity change, % at 10 µM. shares compounds with KCNQ2 inh. thallium flux counter-screen; stronger effect = lower value. 1,000 tested, 14% active;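 note: 0% = vehicle negative controls with stimulus buffer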
KCNQ2 inh confirm: confirmation of rat KCNQ2 potassium channel inhibitors. calls only at 10 µM. KCNQ2-expressing cells, automated patch clamp current. shares compounds with KCNQ2 inh. 550 tested, 49% active
The depositor's hits bear a star. Unless noted, the rule behind the calls is not given here.

`Cn1cc([N+](=O)[O-])c(C(=O)Nc2ccc(-c3nc4ccccc4o3)cc2)n1` gave KCNQ2 inh inactive.
`O=[N+]([O-])c1cccc(/C=N/Nc2nc(N3CCCCC3)nc(N3CCCCC3)n2)c1` gave KCNQ2 inh -7.67*, KCNQ2 enhance -7.67, KCNQ2 inh conf -34.0%*, KCNQ1 spec inactive, CHO Tl ctr inactive and KCNQ2 inh confirm inactive.
Screening COCCN(C(=O)CSc1n[nH]c(-c2ccccc2)n1)c1c(N)n(Cc2ccccc2)c(=O)[nH]c1=O returned KCNQ2 inh inactive and KCNQ2 enhance 5.17.
c1ccc(N2CCN(c3ccccc3)C2c2cccs2)cc1 was read as KCNQ2 inh -7.02*, KCNQ2 enhance -7.02, KCNQ2 inh conf inactive, KCNQ1 spec inactive and CHO Tl ctr inactive.
For CC(C(=O)NCC1CCCCC1)N(C)Cc1ccc(Br)cc1 (configuration not stated) the results were KCNQ2 inh inactive.
For CC(NC(=O)c1ccccc1)C(=O)NC1=NCCS1 (configuration not stated) the results were KCNQ2 inh inactive and KCNQ2 enhance 0.56.
Cc1cccc(NC(=O)NCCCCc2ccccc2)c1 was read as KCNQ2 inh inactive.
c1ccc2c(c1)COC(CN1CCCCC1)OC2 was read as KCNQ2 inh inactive.
`CN(C)CCCNC(=O)c1ccc(-c2nc(-c3ccc(Cl)cc3)cs2)cc1` gave KCNQ2 inh -11.8*, KCNQ2 enhance -11.8, KCNQ2 inh conf -22.0%*, KCNQ1 spec inactive, CHO Tl ctr inactive and KCNQ2 inh confirm inactive.
`CCOc1ccccc1N1CCN(CC(=O)NC(C)c2ccccc2)CC1` (configuration not stated) gave KCNQ2 inh inactive and KCNQ2 enhance 0.9.
`O=C(Nc1ccccc1N1CCOCC1)c1cc(-c2ccco2)nc2ccccc12` gave KCNQ2 inh -7.02*, KCNQ2 enhance -7.02, KCNQ2 inh conf -54.0%*, KCNQ1 spec -54.5%*, CHO Tl ctr -50.0%* and KCNQ2 inh confirm active.
For COc1ccc(CCN(C)C(=O)c2cc(-c3ccc(C)cc3)nc3ccccc23)cc1OC the results were KCNQ2 inh -6.74*, KCNQ2 enhance -6.74, KCNQ2 inh conf -45.0%*, KCNQ1 spec -45.5%*, CHO Tl ctr -41.5%* and KCNQ2 inh confirm active.
COc1ccccc1C1NC(=O)NC(C)=C1C(=O)OC1CCC(C)CC1 (configuration not stated) was read as KCNQ2 inh inactive and KCNQ2 enhance 0.05.
Screening COc1ccc(C(CC(=O)c2ccc(C)cc2)Nc2ccc([N+](=O)[O-])cc2)cc1 (configuration not stated) returned KCNQ2 inh -6.93*, KCNQ2 enhance -6.93, KCNQ2 inh conf -42.0%*, KCNQ1 spec -33.0%*, CHO Tl ctr -26.0%* and KCNQ2 inh confirm inactive.
For COc1ccc(Nc2nc3ccccc3nc2-n2nc(C)cc2C)cc1 the results were KCNQ2 inh inactive.
For Cc1nnc(SCC(=O)NC(C)(C)C)n1NCc1cccc(Br)c1 the results were KCNQ2 inh inactive.
Screening CCOC(=O)N1CCN(C2CCCN(C(=O)c3cccc(Cl)c3)C2)CC1 (configuration not stated) returned KCNQ2 inh inactive and KCNQ2 enhance 0.03.
Screening COc1ccc(NC(=S)N2CCC(c3ccccc3)C2)cc1 (configuration not stated) returned KCNQ2 inh inactive and KCNQ2 enhance 0.91.
Screening COc1ccc(N2CCN(Cc3cc4c(cc3O)CCC4)CC2)cc1 returned KCNQ2 inh inactive and KCNQ2 enhance 0.46.
`CCOC(=O)c1c(-c2cccs2)csc1NC(=O)COC(=O)c1c(C)noc1C` gave KCNQ2 inh -10.1*, KCNQ2 enhance -10.1, KCNQ2 inh conf -24.0%*, KCNQ1 spec inactive, CHO Tl ctr inactive and KCNQ2 inh confirm inactive.
For CCc1ccc2c(CN3CCN(S(=O)(=O)c4ccc5c(c4)OCCO5)CC3)cc(=O)oc2c1 the results were KCNQ2 inh inactive and KCNQ2 enhance 0.46.
For CN1c2ccc(Cl)cc2C(=O)NC1c1ccc([N+](=O)[O-])s1 (configuration not stated) the results were KCNQ2 inh inactive and KCNQ2 enhance 0.04.
Screening Cc1ccc(F)cc1NC(=O)CSCc1nc2sc(C)c(C)c2c(=O)[nH]1 returned KCNQ2 inh inactive.
For O=C(NCC(c1ccco1)N1CCc2ccccc2C1)C(=O)Nc1ccc(F)cc1F (configuration not stated) the results were KCNQ2 inh -6.69*, KCNQ2 enhance -6.69, KCNQ2 inh conf -25.5%*, KCNQ1 spec inactive, CHO Tl ctr inactive and KCNQ2 inh confirm inactive.
`CC(=O)N1c2ccc(S(=O)(=O)N3CCC(C(=O)NCc4ccccc4Cl)CC3)cc2CC1C` (configuration not stated) gave KCNQ2 inh inactive.
`C=CCn1c(SCC(=O)Nc2ccccc2)nc2scc(-c3cccs3)c2c1=O` gave KCNQ2 inh inactive.
For CCOc1cccc(CNCCO)c1OCc1ccc(Cl)cc1 the results were KCNQ2 inh inactive and KCNQ2 enhance 0.75.
Screening CCc1ccc(-c2csc(NC(=O)C3CCCO3)c2C(=O)OC(C)C)cc1 (configuration not stated) returned KCNQ2 inh -8.26*, KCNQ2 enhance -8.26, KCNQ2 inh conf -29.0%*, KCNQ1 spec inactive and CHO Tl ctr inactive.
`COc1ccc(CCNCC(O)COc2cccc(Br)c2)cc1OC` (configuration not stated) gave KCNQ2 inh inactive.
`N/C(=N\OC(=O)CC1CCCCC1)c1ccc([N+](=O)[O-])cc1` gave KCNQ2 inh inactive.
For COc1ccc(C2CC(c3ccccc3)Nc3nc(NC(=O)c4ccco4)nn32)cc1 (configuration not stated) the results were KCNQ2 inh inactive and KCNQ2 enhance 0.64.
`O=C(COc1ccc(Br)cc1CNCCc1ccccc1)NCc1ccccc1` gave KCNQ2 inh -7.59*, KCNQ2 enhance -7.59, KCNQ2 inh conf -32.0%*, KCNQ1 spec inactive, CHO Tl ctr inactive and KCNQ2 inh confirm active.
For O=C(NCC(c1ccco1)N1CCc2ccccc2C1)C(=O)Nc1ccccc1F (configuration not stated) the results were KCNQ2 inh -6.98*, KCNQ2 enhance -6.98, KCNQ2 inh conf -26.0%*, KCNQ1 spec inactive, CHO Tl ctr inactive and KCNQ2 inh confirm inactive.
CN(CCOc1ccc(Cl)cc1)C(=O)c1cc(-c2ccco2)nc2ccccc12 was read as KCNQ2 inh -13.2* and KCNQ2 enhance -13.2.
`CC1(C)Cc2c(C#N)c(NCC3CCCO3)nc(-c3ccco3)c2CO1` (configuration not stated) gave KCNQ2 inh inactive.
`O=C(Nc1ccccc1)Nc1cnccn1` gave KCNQ2 inh inactive.
Cn1c(C(=O)N2CCN(c3ccccc3)CC2)cc2cc(Cl)ccc21 was read as KCNQ2 inh inactive.
